Among the data in PubChem BioAssay (NCATS) are outcome values, retold here.

Activity calls are given as the source filed them. The call rests on the fitted dose curve; in most records, active means well fitted curve in the direction sought with a large enough effect; inconclusive means small, poorly fitted or top-dose-only effect, or effect the other way, or another doubt; inactive means no such curve, though single readings can be large or run the other way.

The test can be described thus: Inducers of the Endoplasmic Reticulum Stress Response (ERSR) in human glioma: Validation (AID 504836). To be noted: human glioma cells, ER stress response reporter; series mostly up to 38.3 µM. Summed up:
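Stably transfected U87-MG glioma cells carrying a GRP78-based luciferase sensor; 16 h compound incubation. Luminescence end-point read 10 min after Bright-Glo addition at room temperature.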
`CN(C)CCCN1c2ccccc2Sc2ccc(C(F)(F)F)cc21`: the outcome was inactive. The value for `Nc1ccn([C@H]2CC[C@@H](CO)O2)c(=O)n1` was “inactive”; that for `c1cnc(N2CCN(Cc3ccc4c(c3)OCO4)CC2)nc1` was “inactive”; that for `O=C(O)c1cccnc1Nc1cccc(C(F)(F)F)c1` was “inactive”.

For `CNCCC(Oc1ccccc1OC)c1ccccc1` (stereo not given), the compound was classed as inactive.

Regarding `Cc1ccc(N(CC2=NCCN2)c2cccc(O)c2)cc1`, the compound was called inactive. Under `Fc1ccc(C(c2ccc(F)cc2)N2CCN(C/C=C/c3ccccc3)CC2)cc1` stands “inactive”; under `N[C@@H](Cc1c[nH]c2ccc(O)cc12)C(=O)O`, “inactive”. Consider `OC(CN1CCC(Cc2ccc(F)cc2)CC1)c1ccc(Cl)cc1` (stereo not given), for which the compound was called inactive. Take `Cn1c(=O)c2c(ncn2C)n(C)c1=O`: the compound was classed as inactive. As to `C[n+]1cc2c3c(ccc2c2ccc4cc5c(cc4c21)OCO5)OCO3`, the compound was called inactive. Regarding `CC(C)(Oc1ccc(CCNC(=O)c2ccc(Cl)cc2)cc1)C(=O)O`, the outcome was inactive. Consider `Brc1c(NC2=NCCN2)ccc2nccnc12`, for which the result was inactive. The value for `COc1ccccc1N1CCN(CC(O)COc2cccc3ccccc23)CC1` (stereo not given) was “inactive”; that for `CCN(CC)CCCC(C)Nc1c2ccc(Cl)cc2nc2ccc(OC)cc12` (stereo not given) was “inactive”; that for `CCn1ccnc1CC1COc2ccccc2O1` (stereo not given) was “inactive”. Under `CC(C)COCC(CN(Cc1ccccc1)c1ccccc1)N1CCCC1` (stereo not given) stands “inactive”; under `O=C(O)CCc1nc(-c2ccccc2)c(-c2ccccc2)o1`, “inactive”; under `COC(=O)[C@@H](N)Cc1ccc(O)c(O)c1`, “inactive”. For the compound `C[C@]12CCC(=O)C=C1CC[C@@H]1[C@@H]2CC[C@@]2(C)[C@H]1CC[C@]2(O)C(=O)CO`, the call was inactive. As for `CC(=O)[C@@]1(O)CC[C@H]2[C@@H]3CCC4=CC(=O)CC[C@]4(C)[C@H]3CC[C@@]21C`, the compound was classed as inactive.

`O=C(CCCN1CCC(O)(c2cccc(C(F)(F)F)c2)CC1)c1ccc(F)cc1`: the outcome was inactive.

In the case of `Oc1ccc(/C=C/c2cc(O)cc(O)c2)cc1`, the call was inactive. Under `Clc1ccc(Cn2c(CN3CCCC3)nc3ccccc32)cc1` stands “inactive”; under `Cc1ccc(C(=O)Nc2ccc(S(=O)(=O)O)c3cc(S(=O)(=O)O)cc(S(=O)(=O)O)c23)cc1NC(=O)c1cccc(NC(=O)Nc2cccc(C(=O)Nc3cc(C(=O)Nc4ccc(S(=O)(=O)O)c5cc(S(=O)(=O)O)cc(S(=O)(=O)O)c45)ccc3C)c2)c1`, “inactive”; under `CC(C(=O)O)c1ccc(CC2CCCC2=O)cc1` (stereo not given), “inactive”. As to `c1cc(CN2CCCCC2)cc(OCCCNc2nc3ccccc3s2)c1`, the compound was classed as inactive. Under `C[N+](C)(C)CCCCCCCCCC[N+](C)(C)C` stands “inactive”; under `COc1ccccc1N1CCN(CCCNc2cc(=O)n(C)c(=O)n2C)CC1`, “inactive”.

Take `CCCCNc1c(C(=O)OCC)c(C)nc2c1cnn2CC`: the compound was classed as inactive. With `C=Cc1c(C)c2cc3[nH]c(cc4nc(cc5nc(cc1[nH]2)C(C)=C5CCC(=O)O)C(CCC(=O)O)=C4C)c(C)c3C=C`, the compound was classed as inactive. Take `CCNC(=O)N1CCN(CCCC(c2ccc(F)cc2)c2ccc(F)cc2)CC1`: the compound was classed as inactive. As to `Nc1c2c(nc3ccccc13)CCCC2`, the compound was called inactive. As to `CSc1ccc2c(c1)C(N1CCN(C)CC1)Cc1ccccc1S2` (stereo not given), the call was inactive. Under `CCc1cccc(N(C)C(N)=Nc2cccc3ccccc23)c1` stands “inactive”; under `CN(C)CCCN1c2ccccc2Sc2ccccc21`, “inactive”; under `COCCc1ccc(OCC(O)CNC(C)C)cc1` (stereo not given), “inactive”.

In the case of `CN(C)C/C=C(/c1ccc(Br)cc1)c1cccnc1`, the compound was classed as inactive.

On to `CN(C)CCOC(c1ccccc1)c1ccccc1`, for which the compound was classed as inactive. For `C[C@]12CCC(=O)C=C1CC[C@@H]1[C@@H]2C(=O)C[C@@]2(C)[C@H]1CC[C@]2(O)C(=O)CO`, the compound was classed as inactive.
